Compounds without any hit were thinned out: in the full panel of roughly 83,000, 20% have a hit.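 Each cell line was grown in a 96-well plate and treated with one concentration of compound for 48 hours. Values below 10 were considered active.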 The source made the active and inactive calls.
system: MDA-MB-468 breast; test: NCI-60 one-dose screen, 48 h (100 = growth as untreated, 0 = no growth, -100 = all killed); conditions: 10 µM unless noted

Row | Structure (SMILES) | growth
1 | Fc1ccc(N/N=C/c2ccc(-n3cccn3)cc2)cc1 | 121% (inactive)
2 | O=C1Nc2ccccc2/C1=C/c1cn(CCCn2c3ccccc3c(=O)c3ccccc32)c2ccccc12 | 96.4% (inactive)
3 | Cc1sc2ncn(CC(=O)Nc3ccc(S(N)(=O)=O)cc3)c(=O)c2c1C | 104% (inactive)
4 | CC1(C)CC(=O)c2c(ccc(C(=O)C[C@H](N)CO)c2N)O1 | 3.17% (active)
5 | CN1CCN(c2nc(-c3cnc4ccccc4n3)cc3ccccc23)CC1 | 9.21% (active)
6 | COc1cc2c(c3c1c(=O)c1cccc(F)c1n3C)C=CC(C)(C)O2 | 42.7% (inactive)
7 | CC1c2ccccc2-c2ccccc2N1C (stereo not given) | 103% (inactive)
8 | COc1ccc(NC(=O)c2sc3nc(C)c(C(=O)c4ccccc4)cc3c2N)cc1 | 83.9% (inactive)
9 | COC(=O)c1nc(-c2ccccc2)oc1S(=O)(=O)NCC(c1ccc(Cl)cc1)N1CCOCC1 (stereo not given) | 29.9% (inactive)
10 | c1ccc2c(c1)oc1c3cccnc3ccc21 | -62% (active)
11 | COc1ccc(-c2nnc(N3CCN(C(=O)CN4CCN(c5ccccc5)CC4)CC3)nc2-c2ccc(OC)cc2)cc1 | 41.4% (inactive)
12 | O=C(C(=O)c1ccc2c(c1)OCO2)c1ccc2c(c1)OCO2 | 96.9% (inactive)
13 | Cc1ccccc1NC(=O)Nc1nc2ccc([N+](=O)[O-])cc2s1 | -3.68% (active)
14 | O=C(Nc1ncc(Cc2ccccc2)s1)c1cc(-c2ccccc2)nc2ccccc12 | 103% (inactive)
15 | NC(=S)N/N=C(/C=C/c1cn(-c2ccccc2)nc1-c1ccc(Cl)cc1)c1cc2ccccc2oc1=O | 52.2% (inactive)

Source: PubChem BioAssay (NCI)
